Screening results from PubChem.
CYP2C9 act – human CYP2C9 activators, primary screen, biochemical, luminescence; activation factor at 5 µM; recombinant CYP2C9, luciferin-H conversion; stronger effect = higher value; factor 1 = untreated enzyme, 0 = blocked; 96,000 tested, 1.4% active; Cytochrome P450 2C9 (Homo sapiens), P11712;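 active means activation factor of 2 or more for CYP2C9 at a 5 µM dose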;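 further: 0 = sulfaphenazole-blocked wells and 1 = vehicle-only wells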
CYP2C19 act – human CYP2C19 activators, primary screen, biochemical, luminescence. Cytochrome P450 2C19 (Homo sapiens), P33261. recombinant CYP2C19, luciferin-H EGE luminescence; stronger effect = higher value; 0 = fully inhibited enzyme, 1 = untreated enzyme. activation factor at 5 µM. 96,000 tested, under 10 active;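 active means activation factor of at least 2 at 5 µM in the primary screen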;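 further: 0 = wells with 2.5 mM tranylcypromine and 1 = vehicle-only wells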
Target sequence (P33261 whole entry, looked up): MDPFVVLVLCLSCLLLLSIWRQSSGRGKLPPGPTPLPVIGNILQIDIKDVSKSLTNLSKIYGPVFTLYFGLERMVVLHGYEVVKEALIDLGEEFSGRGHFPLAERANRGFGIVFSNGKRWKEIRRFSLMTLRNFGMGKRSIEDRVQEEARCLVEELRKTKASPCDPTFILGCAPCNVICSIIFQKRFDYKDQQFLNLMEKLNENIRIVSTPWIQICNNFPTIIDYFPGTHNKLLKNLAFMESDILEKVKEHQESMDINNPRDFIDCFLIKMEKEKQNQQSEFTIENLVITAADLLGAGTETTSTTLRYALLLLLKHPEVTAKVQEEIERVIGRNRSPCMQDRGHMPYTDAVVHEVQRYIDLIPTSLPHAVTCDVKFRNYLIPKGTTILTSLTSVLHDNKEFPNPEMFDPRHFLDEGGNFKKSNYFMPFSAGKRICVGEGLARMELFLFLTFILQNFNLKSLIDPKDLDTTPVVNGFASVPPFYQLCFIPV
CYP2C9 inhib – blockers of cytochrome P450 2C9 activity – biochemical, luminescence, ADME assay, primary screen | inhibition, % at 5 µM | CYP2C9 Supersomes, luciferin-H conversion | 96,000 tested, 20% active;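 active means blocking of liver enzyme CYP2C9 beyond about 50% at 5 µM, limit read from the data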
PostGolgi yeast – phenotypic screen on post-Golgi transport, primary screen; post-Golgi transport phenotypic cell assay; inhibition, % at 10 µM; 98,000 tested, 0.9% active;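 further: yeast cells grown in 1536-well plates; yeast grown about 18 h at 30C before absorbance read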
CYP2C19 inh – blockers of cytochrome P450 2C19 activity – biochemical, luminescence, ADME assay, primary screen. P33261. CYP2C19 Supersomes, luciferin-H EGE luminescence, 30 min. inhibition, % at 5 µM. 96,000 tested, 21% active. AID 778, 2007;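 active means CYP2C19 inhibition above a set limit at 5 µM in the primary screen, cut at about 50% in these data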;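 further: plate controls were negative control wells for no effect and 2.5 mM tranylcypromine positive control for full effect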
PostGolgi ctrl – growth inhibition of yeast control strain, primary screen, counter-screen for post-Golgi transport modulator project | efflux-deficient yeast background strain, growth absorbance A615, 16 h | inhibition, % at 10 µM | 98,000 tested, 5% active
Numbers without * were called inactive. In the library only some 32% were active in any assay of this set; here they are far more common. Unless noted, no stated cut-off is given here; in the data, active means inhibition above about 30%; inactive means the rest.

`c1ccc(-c2nnc(N3CCOCC3)nc2-c2ccccc2)cc1` gave CYP2C9 act 1, CYP2C19 act 0.5, CYP2C9 inhib 4.6, PostGolgi yeast 0.3, CYP2C19 inh 45.7 and PostGolgi ctrl 53.6*.
`N#Cc1c2n(c3c(=O)n(Cc4ccccc4)cnc13)CCCC2` gave CYP2C9 act 0.2, CYP2C19 act 0, CYP2C9 inhib 81.9*, PostGolgi yeast -0.3, CYP2C19 inh 97.7* and PostGolgi ctrl 6.5.
`Cc1csc(NC(=O)CSc2nnc(-c3ccncc3)o2)n1` gave CYP2C9 act 0.7, CYP2C19 act 0.5, CYP2C9 inhib 28.7, PostGolgi yeast -2.5, CYP2C19 inh 54.8* and PostGolgi ctrl 1.5.
`CC(CC(=O)c1cccs1)CC(=O)c1cccs1` gave CYP2C9 act 0.1, CYP2C19 act 0, CYP2C9 inhib 93.3*, PostGolgi yeast -4.4, CYP2C19 inh 100.3* and PostGolgi ctrl 17.8.
`COc1ccc2cc(CCNC(=O)C(C)(C)C)c(=O)[nH]c2c1` gave CYP2C9 act 0.9, CYP2C19 act 0.9, CYP2C9 inhib 14.0, PostGolgi yeast 11.6, CYP2C19 inh 7.2 and PostGolgi ctrl 3.5.
`CC(=O)N1CCN=C1SCc1c(F)cccc1Cl` gave CYP2C9 act 1.1, CYP2C19 act 0.8, CYP2C9 inhib -10.6, PostGolgi yeast 3.2, CYP2C19 inh 19.8 and PostGolgi ctrl 32.0*.
`CCCCn1nc2cc(C(=O)NCc3ccc(OC(F)(F)F)cc3)ccc2c1OC` gave CYP2C9 act 0.9, CYP2C19 act 0.8, CYP2C9 inhib 11.1, PostGolgi yeast 0.2, CYP2C19 inh 16.5 and PostGolgi ctrl 3.9.
Screening Cc1ccccc1-c1noc(C2CCCCC2)n1 returned CYP2C9 act 0.9, CYP2C19 act 1, CYP2C9 inhib 7.2, PostGolgi yeast 20.4, CYP2C19 inh 3.5 and PostGolgi ctrl 18.6.
Screening COc1ccc(CCn2c(SCC(=O)Nc3cc(C)on3)nc3ccsc3c2=O)cc1OC returned CYP2C9 act 0.4, CYP2C19 act 0.5, CYP2C9 inhib 60.1*, PostGolgi yeast 2.3, CYP2C19 inh 54.1* and PostGolgi ctrl 6.7.
Screening CCOc1ccccc1-n1c(SCC(N)=O)nc2ccccc2c1=O returned CYP2C9 act 0.6, CYP2C19 act 0.4, CYP2C9 inhib 42.6, PostGolgi yeast 1.4, CYP2C19 inh 59.3* and PostGolgi ctrl 12.0.
`CCOC(=O)COc1ccc(S(=O)(=O)N2CCN(c3ccc(F)cc3)CC2)cc1` gave CYP2C9 act 0.5, CYP2C19 act 0.8, CYP2C9 inhib 50.5*, PostGolgi yeast 13.2, CYP2C19 inh 22.4 and PostGolgi ctrl -2.9.
For CCOc1ccc(C2Oc3nc(SC)nnc3-c3ccccc3N2C(C)=O)cc1OC (centres undefined) the results were CYP2C9 act 0.8, CYP2C19 act 1, CYP2C9 inhib 15.3, PostGolgi yeast -4.9, CYP2C19 inh 1.6 and PostGolgi ctrl -7.0.
For Cc1nn(Cc2ccc(Cl)c(Cl)c2)c(C)c1NC(=O)c1cn(-c2ccccc2)nc1-c1ccccc1 the results were CYP2C9 act 0.1, CYP2C19 act 1, CYP2C9 inhib 90.3*, PostGolgi yeast 5.6, CYP2C19 inh 3.3 and PostGolgi ctrl 2.3.
`Cc1noc2ncnc(Sc3ccccc3Cl)c12` gave CYP2C9 act 0.3, CYP2C19 act 0, CYP2C9 inhib 68.2*, PostGolgi yeast 8.1, CYP2C19 inh 100.0* and PostGolgi ctrl 15.2.
Screening CCCCCCCCc1nnc(NC(=O)c2ccco2)s1 returned CYP2C9 act 0.6, CYP2C19 act 0.7, CYP2C9 inhib 43.0, PostGolgi yeast -4.0, CYP2C19 inh 28.3 and PostGolgi ctrl -1.6.
Cn1c(=O)c2c(nc(NCC3CCCO3)n2C)n(C)c1=O (centres undefined) was read as CYP2C9 act 1.1, CYP2C19 act 1.1, CYP2C9 inhib -14.6, PostGolgi yeast -6.4, CYP2C19 inh -11.3 and PostGolgi ctrl 3.7.
COc1ccc(CCNC(=O)CSc2cc(=O)[nH]c(N)n2)cc1OC was read as CYP2C9 act 1.1, CYP2C19 act 1, CYP2C9 inhib -8.6, PostGolgi yeast 5.3, CYP2C19 inh -2.7 and PostGolgi ctrl 11.3.
`O=C(Cn1ncc2c1-c1ccccc1OC2)Nc1ccc(S(=O)(=O)N2CCCCC2)cc1` gave CYP2C9 act 0.3, CYP2C19 act 0.8, CYP2C9 inhib 68.2*, PostGolgi yeast -6.8, CYP2C19 inh 16.9 and PostGolgi ctrl 7.7.
For Cn1c(Cn2cnc3ccccc32)nnc1SCC(=O)CC(=O)Nc1ccccc1 the results were CYP2C9 act 0.3, CYP2C19 act 0.7, CYP2C9 inhib 69.7*, PostGolgi yeast 0.1, CYP2C19 inh 25.3 and PostGolgi ctrl 1.8.
For O=C(c1ccncc1)N1CCN(c2cccc(C(F)(F)F)c2)CC1 the results were CYP2C9 act 0.1, CYP2C19 act 0, CYP2C9 inhib 92.1*, PostGolgi yeast -7.3, CYP2C19 inh 100.3* and PostGolgi ctrl -10.8.
`Cc1ccc[n+](CC(=O)Nc2cc(C(F)(F)F)ccc2Cl)c1` gave CYP2C9 act 1.1, CYP2C19 act 0.9, CYP2C9 inhib -10.4, PostGolgi yeast 22.4, CYP2C19 inh 14.6 and PostGolgi ctrl -1.7.
Screening c1ccc2c(c1)NC(c1ccncc1)n1c-2nc2ccccc21 (centres undefined) returned PostGolgi yeast -2.5 and PostGolgi ctrl 8.6.
`Cc1cc(NC(=O)Nc2cccc3ccccc23)no1` gave CYP2C9 act 1.3, CYP2C19 act 0.8, CYP2C9 inhib -30.4, PostGolgi yeast -9.3, CYP2C19 inh 22.7 and PostGolgi ctrl 18.3.
`CCOC(=O)CSc1nnc(N)s1` gave CYP2C9 act 0.9, CYP2C19 act 0.9, CYP2C9 inhib 14.7, PostGolgi yeast -1.0, CYP2C19 inh 12.4 and PostGolgi ctrl -5.5.
For CC(=O)CSc1nnc(NC(=O)CCc2ccccc2)s1 the results were CYP2C9 act 0.7, CYP2C19 act 0.8, CYP2C9 inhib 29.3, PostGolgi yeast 3.5, CYP2C19 inh 21.1 and PostGolgi ctrl -4.0.
